Screening results: PubChem BioAssay, several laboratories
NTR1 agonist: activates human neurotensin receptor 1; P30989; NTR1-U2OS beta-arrestin-GFP spot imaging, agonist mode; activation, % at 20 µM; hit rate 0.17% among 330,000;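 active means activation at or above 40% of the spot to cytoplasm intensity ratio, with at least 20 cells analyzed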;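 further: 0% = DMSO without peptide and 100% = 100 nM NTR1 peptide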
B2AR ag: activates human beta-2 adrenergic receptor causing internalization; Am2.2-beta2AR cells, FAP receptor internalization, flow cytometry; response, % (test concentration not listed); hit rate 0.43% among 340,000; AID 504454;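 active means response above a set limit, near 3 SD of response in nonfluorescent compounds, cut at about 42% in these data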
Granule exo inh: lytic granule exocytosis inhibition. TALL-104 LAMP-1 surface exposure, flow cytometry; cells stimulated with thapsigargin and PMA. inhibition, % at 10 µM. hit rate 0.66% among 360,000. AID 651702;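 active means inhibition above about 55%, limit read from the data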
ABHD5-PLIN5 inh: blocks binding of human ABHD5 to perilipin-5 | Q00G26+Q8WTS1 | inhibition, % at 4 µM | Split G. princeps luciferase complementation, luminescence, 4 h | hit rate 0.78% among 360,000 | AID 602281;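 active means inhibition above the mean inhibition across every tested compound plus 3 SD, cut at about 22% in these data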;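 further: 0% = DMSO only wells and the 100% control is not disclosed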
m5-HT2A agonist: mouse HTR2A agonism via beta-arrestin recruitment | P35363 | CHO-K1 mHTR2A beta-arrestin complementation, luminescence; percent of 30 µM serotonin response | activation, % at 7.6 µM | hit rate 0.66% among 360,000 | AID 624169;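 active means activation above a run cutoff, the mean activation of all tested compounds plus 3 SD, cut at about 14% in these data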;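 further: 0% = plate median of compound wells and 100% = 30 µM serotonin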
Target sequence (P35363 whole entry, looked up): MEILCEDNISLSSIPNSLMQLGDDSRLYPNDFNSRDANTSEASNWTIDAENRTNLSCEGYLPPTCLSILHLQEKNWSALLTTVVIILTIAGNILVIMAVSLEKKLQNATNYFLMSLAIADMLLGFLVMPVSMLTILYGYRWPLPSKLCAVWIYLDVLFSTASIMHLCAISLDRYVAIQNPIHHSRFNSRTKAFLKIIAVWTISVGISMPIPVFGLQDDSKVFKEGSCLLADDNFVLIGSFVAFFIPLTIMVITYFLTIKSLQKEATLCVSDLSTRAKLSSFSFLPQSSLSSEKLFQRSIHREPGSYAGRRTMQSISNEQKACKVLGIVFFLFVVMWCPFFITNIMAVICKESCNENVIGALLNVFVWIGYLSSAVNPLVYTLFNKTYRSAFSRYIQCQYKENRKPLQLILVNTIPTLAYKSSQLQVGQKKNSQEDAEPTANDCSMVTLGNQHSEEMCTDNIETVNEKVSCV
MOR ag counter: OPRM1 agonism in mouse HTR2A counterscreen; shares compounds with m5-HT2A agonist; U2OS OPRM1 beta-arrestin PathHunter, luminescence; DMSO 0%, DAMGO 9.3 µM 100%; activation, % at 9.3 µM; hit rate 5.3% among 2,300; AID 624380;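 active means mean activation above the mean of DMSO-only wells plus 3 SD, cut at about 0.5% in these data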
HTR2A ag conf: confirmation of mouse HTR2A serotonin receptor agonists. shares compounds with m5-HT2A agonist. CHO-K1 PathHunter beta-arrestin recruitment, luminescence; DMSO 0%, 30 µM serotonin 100%. activation, % at 7.6 µM. hit rate 19% among 2,300. AID 624381;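 active means mean activation across triplicates above the hit threshold derived in the original primary screen, cut at about 15% in these data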
* hit, by the source's call. Hits are enriched below; roughly 2.3% of the tested compounds scored in any of these assays.

Screening Cc1cccc(NC(=O)C2CC(=O)OC23CCCCC3)c1 (configuration not stated) returned NTR1 agonist -1.0, B2AR ag 3.8, Granule exo inh -0.3, ABHD5-PLIN5 inh 0.3 and m5-HT2A agonist -2.8.
`O=S(=O)(Nc1ccc(-c2csc(-c3ccccc3)n2)cc1)c1ccccc1` gave NTR1 agonist 23.4, B2AR ag -2.9, Granule exo inh -6.4, ABHD5-PLIN5 inh -4.2, m5-HT2A agonist 17.9*, MOR ag counter -0.4 and HTR2A ag conf 4.7.
Screening CN1CCN(NC(=O)Nc2ccc(F)cc2)CC1 returned NTR1 agonist 0.9, B2AR ag -2.6, Granule exo inh -2.6, ABHD5-PLIN5 inh -2.5, m5-HT2A agonist 14.5*, MOR ag counter -0.7 and HTR2A ag conf -1.6.
`Cc1ccc2c(cnn2C(=O)CCC(=O)NCc2ccccc2Cl)c1` gave NTR1 agonist 2.1, B2AR ag 0.1, Granule exo inh 2.4, ABHD5-PLIN5 inh 8.7, m5-HT2A agonist 19.4*, MOR ag counter -0.4 and HTR2A ag conf -1.4.
O=C1CC(Sc2nnc(-c3ccccc3O)o2)C(=O)N1c1ccccc1 (configuration not stated) was read as NTR1 agonist -0.1, B2AR ag -3.7, Granule exo inh 30.0, ABHD5-PLIN5 inh 15.6 and m5-HT2A agonist -1.0.
Screening Cc1ccc(C)c(N2N=C(C(=O)Nc3ccccc3N3CCCC3)CCC2=O)c1 returned NTR1 agonist 5.5, B2AR ag 10.6, Granule exo inh -1.1, ABHD5-PLIN5 inh -5.7 and m5-HT2A agonist -1.4.
`OCCC1CN(Cc2cc3c(cc2Cl)OCO3)CCN1C1CCCCC1` (configuration not stated) gave NTR1 agonist -1.2, B2AR ag 6.7, Granule exo inh -1.6, ABHD5-PLIN5 inh -1.7 and m5-HT2A agonist -0.2.
COc1ccc(C2/C(=C(\O)c3ccc4c(c3)OCCO4)C(=O)C(=O)N2Cc2cccnc2)cc1OC (configuration not stated) was read as NTR1 agonist -0.5, B2AR ag 1.1, Granule exo inh 0.3, ABHD5-PLIN5 inh 2.1, m5-HT2A agonist 19.9*, MOR ag counter -0.6 and HTR2A ag conf 0.3.
`Cc1ccc(C)c2[nH]c(=O)c(CN(CCN3CCCC3)C(=O)Nc3ccc(F)cc3)cc12` gave NTR1 agonist 0.4, B2AR ag 3.8, Granule exo inh -1.7, ABHD5-PLIN5 inh 2.2, m5-HT2A agonist 16.6*, MOR ag counter -0.5 and HTR2A ag conf 4.8.
`CC(C(=O)Nc1ccccc1)N1C(=O)c2ccccc2C1=O` (configuration not stated) gave NTR1 agonist -0.8, B2AR ag 4.5, Granule exo inh 1.5, ABHD5-PLIN5 inh 6.4 and m5-HT2A agonist 7.2.
CC/C(C)=N/Oc1nc(C)cc(C)n1 was read as NTR1 agonist -0.6, B2AR ag -3.6, Granule exo inh 0.0, ABHD5-PLIN5 inh -4.3 and m5-HT2A agonist 1.3.
Cc1nccn1CCC(=O)Nc1ccc(Cl)cc1 was read as NTR1 agonist -0.3, B2AR ag 0.3, Granule exo inh 3.2, ABHD5-PLIN5 inh -0.5 and m5-HT2A agonist 3.1.
Cc1cccc(CN2CCN(c3ccccn3)CC2)c1 was read as NTR1 agonist -2.1, B2AR ag -11.5, Granule exo inh 0.3, ABHD5-PLIN5 inh -0.4, m5-HT2A agonist 31.5*, MOR ag counter -0.6 and HTR2A ag conf 92.3*.
Screening O=C1c2ccccc2NC(c2ccccc2Cl)N1N=C1CCCCCC1 (configuration not stated) returned NTR1 agonist 8.3, B2AR ag 1.5, Granule exo inh -22.4, ABHD5-PLIN5 inh -4.2 and m5-HT2A agonist -0.8.
`Cc1ccccc1NS(=O)(=O)c1ccc(C(=O)N2CCCC(C(F)(F)F)C2)cc1` (configuration not stated) gave NTR1 agonist 1.0, B2AR ag 7.4, Granule exo inh -0.8, ABHD5-PLIN5 inh 10.7 and m5-HT2A agonist 1.3.
For COc1cc(Cl)ccc1OCc1cc(C(=O)N(C)CCc2cnn(C)c2)no1 the results were NTR1 agonist 0.0, B2AR ag 0.5, Granule exo inh -1.2, ABHD5-PLIN5 inh -3.5 and m5-HT2A agonist 0.1.
O=S(=O)(NCc1ccccc1)c1ccc(-n2cccn2)cc1 was read as NTR1 agonist 0.6, B2AR ag -6.6, Granule exo inh 5.0, ABHD5-PLIN5 inh -0.7 and m5-HT2A agonist 4.2.
`CCn1cc(C(=O)NCCCN2CCCC(C)C2)c(=O)c2cc(S(=O)(=O)N3CCOCC3)ccc21` (configuration not stated) gave NTR1 agonist 0.3, B2AR ag 5.6, Granule exo inh -11.5, ABHD5-PLIN5 inh 2.5, m5-HT2A agonist 21.1*, MOR ag counter -0.8 and HTR2A ag conf -5.1.
O=C(/C=C/c1ccco1)N1CCc2ccccc21 was read as NTR1 agonist 1.2, B2AR ag -9.5, Granule exo inh -2.5, ABHD5-PLIN5 inh 5.0 and m5-HT2A agonist -0.6.
CC(CN1CCCCC1)OC(=O)/C=C/c1ccccc1 (configuration not stated) was read as NTR1 agonist 0.4, B2AR ag -3.2, Granule exo inh 7.6, ABHD5-PLIN5 inh -5.5, m5-HT2A agonist 17.4*, MOR ag counter -0.5 and HTR2A ag conf 1.4.
CC1(C)Oc2ccc3ccc(=O)oc3c2/C(=C/Nc2cccc(O)c2)C1=O was read as NTR1 agonist 13.4, B2AR ag -0.4, Granule exo inh 11.0, ABHD5-PLIN5 inh -1.5, m5-HT2A agonist 16.6*, MOR ag counter -0.2 and HTR2A ag conf 4.1.
`CCOC(=O)C1=NOC2COC3(CCN(c4ncccn4)CC3)OCC12` (configuration not stated) gave NTR1 agonist -0.7, B2AR ag 8.1, Granule exo inh 2.4, ABHD5-PLIN5 inh 11.3, m5-HT2A agonist 14.8*, MOR ag counter 0.6* and HTR2A ag conf 6.2.
CC1(C)CC(=O)C=C(NNC(=O)c2ccccc2O)C1 was read as NTR1 agonist 0.8, B2AR ag 4.8, Granule exo inh 1.2, ABHD5-PLIN5 inh 3.6 and m5-HT2A agonist 3.7.
For C=CCn1c(=O)/c(=C/c2ccc(C)o2)s/c1=C(/C#N)C(=O)c1ccccc1 the results were NTR1 agonist -1.9, B2AR ag -4.4, Granule exo inh -2.5, ABHD5-PLIN5 inh 7.6, m5-HT2A agonist 14.8*, MOR ag counter -0.8 and HTR2A ag conf -7.7.
For COc1cc(C)nc(NS(=O)(=O)c2ccccc2Cl)n1 the results were NTR1 agonist -0.6, B2AR ag 7.3, Granule exo inh 1.2, ABHD5-PLIN5 inh 1.4, m5-HT2A agonist 30.7*, MOR ag counter -0.5 and HTR2A ag conf -1.5.
`CCN(C(=O)COC(=O)/C=C/c1c(C)nn(-c2ccccc2)c1C)c1c(N)n(Cc2ccccc2)c(=O)[nH]c1=O` gave B2AR ag -0.1, Granule exo inh -2.5, ABHD5-PLIN5 inh -1.5, m5-HT2A agonist 18.4*, MOR ag counter -0.7 and HTR2A ag conf -3.5.
